By inhibition is commonly meant the percentage by which the read-out fell short of the control.

Structures are written as SMILES. The list shows a part of the results. A number with no mark means an inactive call. The source made the active and inactive calls.

Data on 33 compounds can be found in PubChem BioAssay.

One assay deals with Potassium channel subfamily K member 9 (Homo sapiens) (UniProt Q9NPC2). The experiment in a line: human KCNK9 potassium channel blockers – cell-based, selectivity assay for Kir2.1 inhibitor project (AID 2329). Conditions: KCNK9-expressing cells, ion flux inhibition, at 10 µM; active compounds read high.
Turning to `Cc1nnc(SCc2ccc(C(=O)c3ccc(Cl)cc3)o2)n1-c1ccccc1`, the result was inactive.

For `C/C=C(/C)C(=O)OC1Cc2c(ccc3ccc(=O)oc23)OC1(C)C` (stereo unspecified), the outcome was inactive.

For the compound `CN1CCN(CCCCOc2ccccc2-c2ccccc2)CC1`, the outcome was inactive.

`Clc1cccc(Cl)c1OCCOCCNCc1ccccc1`: the compound was classed as inactive.

Take `O=C(NCCc1c[nH]c2ccccc12)C1CCN(Cc2ccc(Br)cc2)CC1`: the outcome was inactive.

With `CCCc1cc(=O)[nH]c(SCC(=O)c2cc(C)n(CCC)c2C)n1`, the outcome was inactive.

With `O=C(CCCN1CCc2[nH]c3ccc(F)cc3c2C1)c1ccc(F)cc1`, the compound was called inactive.

`O=C(Nc1cccc(-c2cscn2)c1)C1CCN(Cc2ccsc2)CC1`: the call was inactive.

As for `CC1(C)NC(=O)N(CCCCSc2ccc(Cl)cc2)C1=O`, the outcome was inactive.

In the case of `CC(NCc1ccccc1OC1CCCC1)c1ccccc1` (stereo unspecified), the result was inactive.

With `Cc1cc(C)nc(SCc2nnc(SCC(=O)OC3CCCCC3)o2)n1`, the outcome was inactive.

`CC(C)(c1ccccc1)c1ccc(OCCN)cc1`: the call was inactive.

As to `Cc1ccc(Nc2c3c(nc4ccccc24)CCC3)cc1`, the call was inactive.

`COc1ccc(C(O)(C2CCCCC2)C(CN2CCCC2)c2ccccc2)cc1` (stereo unspecified): the compound was classed as inactive.

As to `Cc1ccccc1C(=O)NCCN=C1NS(=O)(=O)c2ccccc21`, the result was inactive.

As to `S=C(Nc1ccc(Br)cc1)NC1CCN(Cc2ccccc2)CC1`, the outcome was inactive.

With `C=CCc1cc(S(=O)(=O)c2ccc(O)c(CC=C)c2)ccc1O`, the inhibition is 79% (active).

The next assay addresses Inward rectifier potassium channel 2 (Mus musculus) (UniProt P35561). As to the kind of experiment: PubChem AID 2345.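 Also: 0% = vehicle mean plus 3 SD and 100% = vehicle minus no-stimulus blank window.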 Conditions: HEK293 Kir2.1, FluxOR thallium flux fluorescence; at 10 µM; active compounds read high.
Take `CN(c1ccccc1)S(=O)(=O)c1ccc(Cl)c(C(=O)OCC(=O)NCc2ccco2)c1`: the activity over 3SD threshold was -38.2%.

On to `Cc1cccc(NC(=O)c2nc(S(=O)(=O)Cc3ccccc3)ncc2Cl)c1`, for which the activity over 3SD threshold is -36%.

Turning to `O=C(/C=C/Sc1ncn[nH]1)c1ccc(Cl)cc1`, the activity over 3SD threshold is -56.5%.

Turning to `CC1=NN(C(=O)c2ccc(Br)cc2)C(O)(c2ccccc2)C1` (stereo unspecified), the activity over 3SD threshold is -31.6%.

In the case of `Cc1ccc(C(=O)Nc2nnc(C3=COCCO3)o2)cc1C`, the activity over 3SD threshold is -30.3%.

`COc1ccc(-c2n[nH]c(C)c2-c2ccccc2OC)c(O)c1`: the activity over 3SD threshold is -44.6%.

For the compound `CCCc1nc2sc3c(c2c(=O)n1NC(=O)CCCl)CCCC3`, the activity over 3SD threshold was -17.7%.

For `CCOC(=O)NC(C(F)(F)F)(C(F)(F)F)P(=O)(c1ccccc1)c1ccccc1`, the activity over 3SD threshold is -34.2%.

As to `CCc1ccccc1NC(=O)[C@@H]1CCC(=O)N1C1OC(=O)c2c1ccc(OC)c2OC` (stereo partly specified), the activity over 3SD threshold was -22%.

Consider `CC1(c2ccccc2Cl)NC(=O)N(CC(=O)NC(=O)NCc2ccco2)C1=O` (stereo unspecified), for which the activity over 3SD threshold is -15.3%.

With `COc1ccc(C(=O)Nc2ncc3c(n2)-c2ccccc2CC3)cc1`, the activity over 3SD threshold was -29.6%.

For the compound `CCCn1c(C2CCCN2c2nc(-c3ccc(C)cc3)cs2)nc2cc(Cl)c(N3CCCCC3)cc21` (stereo unspecified), the activity over 3SD threshold was -27.9%.

As for `Cc1ccc(S(=O)(=O)N2CCN(C(=O)COC(=O)c3c(C)cc(C)cc3C)CC2)c(C)c1`, the activity over 3SD threshold was -17.6%.

For `Cc1cc2cc3c(cc2nc1SCC(=O)Nc1c(C)cccc1C)CCC3`, the activity over 3SD threshold is -19.1%.

Consider `O=C(NCc1ccc2c(c1)OCO2)C12CC3CC(CC(C3)C1)C2`, for which the activity over 3SD threshold was -47%.

As to `CC(C)Cc1nnc(NC(=O)CCc2ccccc2)s1`, the activity over 3SD threshold is -23.2%.

The target of another assay is Potassium voltage-gated channel subfamily KQT member 2 (Rattus norvegicus) (UniProt O88943). As to the kind of experiment: W236L mutant KCNQ2 current enhancers – cell-based, rat KCNQ2 W236L, CHO, automated patch clamp, mechanism study for KCNQ2 potentiator project (AID 2558;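 active = current increase at least 3 SD of the untreated controls above them in both duplicate recordings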). Conditions: at 25 µM. (In general: In patch-clamp work, channel activity is measured electrically.)
Sequence of Potassium voltage-gated channel subfamily KQT member 2 (Rattus norvegicus) (O88943 whole entry W236L, looked up): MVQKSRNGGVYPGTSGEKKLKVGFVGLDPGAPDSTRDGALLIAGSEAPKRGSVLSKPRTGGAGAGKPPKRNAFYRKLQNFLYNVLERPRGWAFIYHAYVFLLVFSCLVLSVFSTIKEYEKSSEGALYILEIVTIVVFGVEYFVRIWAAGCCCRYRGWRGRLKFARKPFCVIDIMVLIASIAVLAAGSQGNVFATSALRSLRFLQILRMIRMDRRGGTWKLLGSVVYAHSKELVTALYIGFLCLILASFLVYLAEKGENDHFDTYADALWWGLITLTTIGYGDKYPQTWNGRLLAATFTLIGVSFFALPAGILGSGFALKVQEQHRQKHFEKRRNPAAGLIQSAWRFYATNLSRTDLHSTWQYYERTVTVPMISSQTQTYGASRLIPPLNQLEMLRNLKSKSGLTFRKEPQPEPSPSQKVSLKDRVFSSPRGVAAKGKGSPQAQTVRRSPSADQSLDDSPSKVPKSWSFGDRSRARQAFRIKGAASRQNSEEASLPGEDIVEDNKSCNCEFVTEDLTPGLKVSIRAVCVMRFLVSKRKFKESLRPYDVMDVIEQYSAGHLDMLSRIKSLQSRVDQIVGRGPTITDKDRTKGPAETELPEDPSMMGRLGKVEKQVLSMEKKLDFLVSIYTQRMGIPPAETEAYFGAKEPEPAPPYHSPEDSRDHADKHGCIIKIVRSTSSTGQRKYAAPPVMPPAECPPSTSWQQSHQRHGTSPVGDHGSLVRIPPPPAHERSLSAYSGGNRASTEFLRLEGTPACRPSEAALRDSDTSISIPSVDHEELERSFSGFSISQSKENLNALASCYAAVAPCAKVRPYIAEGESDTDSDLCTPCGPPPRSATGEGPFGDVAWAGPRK
For the compound `Cc1cccc(NC(=O)c2nc(S(=O)(=O)Cc3ccccc3)ncc2Cl)c1`, the outcome was inactive.

In the case of `Cc1ccc(C(=O)Nc2nnc(C3=COCCO3)o2)cc1C`, the result was inactive.

On to `CCCc1nc2sc3c(c2c(=O)n1NC(=O)CCCl)CCCC3`, for which the result was inactive.

Regarding `COc1ccc(C(=O)Nc2ncc3c(n2)-c2ccccc2CC3)cc1`, the outcome was inactive.

For `Cc1ccc(S(=O)(=O)N2CCN(C(=O)COC(=O)c3c(C)cc(C)cc3C)CC2)c(C)c1`, the result was inactive.

For the compound `O=C(NCc1ccc2c(c1)OCO2)C12CC3CC(CC(C3)C1)C2`, the outcome was inactive.

A further assay deals with Inward rectifier potassium channel 2 (Mus musculus) (UniProt P35561). As to the kind of experiment: Kir2.1 potassium current inhibition – cell-based, secondary, automated electrophysiology, Kir2.1 inhibitor project (AID 463252). As to conditions: Kir2.1 cells, automated patch-clamp current inhibition, at 25 µM; active compounds read high.
Sequence of Inward rectifier potassium channel 2 (Mus musculus) (P35561 whole entry, looked up): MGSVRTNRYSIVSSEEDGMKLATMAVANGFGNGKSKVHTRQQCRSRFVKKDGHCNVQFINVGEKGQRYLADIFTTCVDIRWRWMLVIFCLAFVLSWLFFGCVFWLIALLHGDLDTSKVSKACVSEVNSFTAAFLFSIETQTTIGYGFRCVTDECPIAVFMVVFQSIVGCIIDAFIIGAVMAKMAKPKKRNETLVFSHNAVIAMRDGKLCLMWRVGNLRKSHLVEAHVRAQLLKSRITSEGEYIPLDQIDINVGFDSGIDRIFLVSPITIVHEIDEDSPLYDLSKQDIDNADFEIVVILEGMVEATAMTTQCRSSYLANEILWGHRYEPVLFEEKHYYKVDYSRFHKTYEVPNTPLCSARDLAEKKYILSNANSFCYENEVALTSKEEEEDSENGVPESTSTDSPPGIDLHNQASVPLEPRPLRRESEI
`Cc1nnc(SCc2ccc(C(=O)c3ccc(Cl)cc3)o2)n1-c1ccccc1`: the inhibition was 19% (active).

As to `C/C=C(/C)C(=O)OC1Cc2c(ccc3ccc(=O)oc23)OC1(C)C` (stereo unspecified), the call was inactive.

With `CN1CCN(CCCCOc2ccccc2-c2ccccc2)CC1`, the inhibition was 27.4% (active).

On to `Clc1cccc(Cl)c1OCCOCCNCc1ccccc1`, for which the inhibition was 69.6% (active).

In the case of `O=C(NCCc1c[nH]c2ccccc12)C1CCN(Cc2ccc(Br)cc2)CC1`, the call was inactive.

On to `CCCc1cc(=O)[nH]c(SCC(=O)c2cc(C)n(CCC)c2C)n1`, for which the inhibition was 30.9% (active).

For `O=C(CCCN1CCc2[nH]c3ccc(F)cc3c2C1)c1ccc(F)cc1`, the inhibition is 5.5% (active).

As to `O=C(Nc1cccc(-c2cscn2)c1)C1CCN(Cc2ccsc2)CC1`, the inhibition was 7.1% (active).

Take `CC1(C)NC(=O)N(CCCCSc2ccc(Cl)cc2)C1=O`: the inhibition was 40.8% (active).

Regarding `CC(NCc1ccccc1OC1CCCC1)c1ccccc1` (stereo unspecified), the inhibition was 23.4% (active).

On to `Cc1cc(C)nc(SCc2nnc(SCC(=O)OC3CCCCC3)o2)n1`, for which the inhibition was 82.2% (active).

Regarding `CC(C)(c1ccccc1)c1ccc(OCCN)cc1`, the inhibition was 36.1% (active).

For `Cc1ccc(Nc2c3c(nc4ccccc24)CCC3)cc1`, the inhibition is 83.9% (active).

Regarding `COc1ccc(C(O)(C2CCCCC2)C(CN2CCCC2)c2ccccc2)cc1` (stereo unspecified), the call was inactive.

For `Cc1ccccc1C(=O)NCCN=C1NS(=O)(=O)c2ccccc21`, the outcome was inactive.

Regarding `S=C(Nc1ccc(Br)cc1)NC1CCN(Cc2ccccc2)CC1`, the inhibition is 4.2% (active).

As for `C=CCc1cc(S(=O)(=O)c2ccc(O)c(CC=C)c2)ccc1O`, the compound was called inactive.
